Assay outcomes (PubChem BioAssay)
SNCA expr inh – Primary qHTS assay for inhibitors of alpha-synuclein gene (SNCA) expression | Potency, µM (top dose mostly 57.2 µM), inactives show at the highest dose activity change, negative = inhibition, hits mostly inhibitors | HEK-293 SNCA-luciferase knock-in, luminescence, 24 h | 140,000 compounds, 0.17% hits | AID 1671194, 2021;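 further: plate controls were DMSO cells for no effect and cell-free wells for full effect; nearly all actives have a fitted effect of over 45% in size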
Luciferase inh – Firefly luciferase inhibition profiling of diverse chemical library using quantitative high-throughput screening | Luciferin 4-monooxygenase (Photinus pyralis), P08659 | purified P. pyralis luciferase, luminescence, biochemical | Potency, µM (doses to about 115 µM), actives largely listed as inhibitors | 76,000 compounds, 2.5% hits | AID 1347043, 2019; further: nearly all actives have a fitted effect of over 65% in size
Target sequence (P08659 whole entry, looked up): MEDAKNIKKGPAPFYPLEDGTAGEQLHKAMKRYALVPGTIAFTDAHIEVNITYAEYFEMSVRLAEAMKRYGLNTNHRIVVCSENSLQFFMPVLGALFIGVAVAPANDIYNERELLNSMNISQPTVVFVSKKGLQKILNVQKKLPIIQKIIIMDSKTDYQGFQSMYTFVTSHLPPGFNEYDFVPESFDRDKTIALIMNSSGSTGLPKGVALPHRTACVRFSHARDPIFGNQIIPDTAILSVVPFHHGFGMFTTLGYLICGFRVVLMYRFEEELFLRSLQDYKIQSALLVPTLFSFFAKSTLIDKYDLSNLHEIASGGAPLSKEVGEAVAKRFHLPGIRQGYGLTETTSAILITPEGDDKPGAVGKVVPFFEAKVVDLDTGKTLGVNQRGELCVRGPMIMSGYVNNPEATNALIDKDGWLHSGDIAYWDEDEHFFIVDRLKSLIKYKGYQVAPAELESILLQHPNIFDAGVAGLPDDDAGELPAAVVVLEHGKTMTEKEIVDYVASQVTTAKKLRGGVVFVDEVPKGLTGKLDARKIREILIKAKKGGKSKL
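FLuc 10nM, D-luciferin 10uM, ATP 10uM, Mg acetate 10mM, Tris acetate pH 7.5, Tween/BSA; cpd qHTS; enzyme added last; CCD luminescence.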
hNpr1 antagonist – Natriuretic polypeptide receptor (hNpr1) antagonism - Primary qHTS. Atrial natriuretic peptide receptor 1 (Homo sapiens), P16066. HEK293 hNpr1 GloSensor cGMP, ANP-stimulated luminescence. Potency, µM (titrated, usually from 46.3 µM), without a hit: at the highest dose activity change, negative = inhibition, actives largely listed as inhibitors. 76,000 compounds, 1.6% hits. AID 1347048, 2019; calls by dose curve; further: nearly all actives have a fitted effect of over 60% in size
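HEK293 cells stably expressing human Npr1 and cGMP GloSensor pGS-40F, loaded 2 h with 2% GloSensor reagent, given compound 30 min at room temperature. Luminescence read before and 20 min after 0.1 nM hNppA.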
3T3 cytotox – Cytotoxic Profiling in NIH 3T3 Cell Line of Diverse Libraries Using Quantitative High-Throughput Screening; Potency, µM (highest dose often 96.7 µM), for the others: at the highest dose activity change, negative = cytotoxicity, most hits filed as inhibitors; NIH 3T3 viability, CellTiter-Glo ATP luminescence, 48-72 h; 94,000 compounds, 4.3% hits; further: nearly all actives have a fitted effect of over 55% in size
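NIH 3T3 cells at 400 cells/well received 23 nL of compound by pintool and were incubated 48 or 72 h at 37 °C. Viability was read as ATP-coupled CellTiter-Glo luminescence.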
HEK cytotox – Cytotoxic Profiling in HEK 293 Cell Line of Diverse Libraries Using Quantitative High-Throughput Screening; HEK 293 viability, ATP luminescence (CellTiter-Glo), 48-72 h; Potency, µM (titrated, usually from 115 µM), inactives show at the top dose activity change, negative = cytotoxicity, actives largely listed as inhibitors; 94,000 compounds, 6.6% hits; AID 1345083, 2018; further: nearly all actives have a fitted effect of over 60% in size
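HEK 293 seeded at 250 cells/well receive compound via pintool. After 48 or 72 hr at 37 degree Celsius, 5% CO2 and 95% humidity, CellTiter-Glo is dispensed and luminescence read following 10 min at room temperature.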
SNCA viab count – GF-AFC viability counterscreen for inhibitors of alpha-synuclein gene (SNCA) expression; AID 1671193, 2021; HEK-293-SNCA-luc viability, GF-AFC fluorescence, 24 h; 150,000 compounds, 0.12% hits; Potency, µM (series often up to 57.1 µM), without a hit: at the top dose activity change, negative = cytotoxicity, actives largely listed as cytotoxic;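 further: 0% = DMSO-treated cells and -100% = medium-only wells without cells; nearly all actives have a fitted effect of over 30% in size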
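HEK-293-SNCA-luc cells (1500/well) plated 24 h, then exposed 24 h to a dilution series; GF-AFC added 30 min at 37C, fluorescence 405/540 nm; normalised to medium-only and DMSO wells, Hill fit.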
* = called active by the depositor; i = inactive; u = inconclusive; x = no result shown; ! = repeats disagree; [ ] = another dose, or the depositor's remark. Shown are actives, neighbours in structure and some others; about 7.2% of the full set was active somewhere. Unless noted, the call rests on the fitted dose curve; in most records, active means well fitted curve in the direction sought with a large enough effect; inconclusive means small, poorly fitted or top-dose-only effect, or another doubt; inactive means no such curve, though single readings can be large; an effect the other way counts as inactive or inconclusive. Unless noted, on the % scale 0 is the no-effect control and ±100 the full control effect; potency means the concentration at half of the fitted maximal effect.

SMILES	SNCA expr inh	Luciferase inh	hNpr1 antagonist	3T3 cytotox	HEK cytotox	SNCA viab count
CC(C)(C)CN1CCN(Cc2cnc(-c3ccc(Cl)cc3)nc2)CC1CCO (stereo unspecified)	-13%	i	u	-19%	u	-4%
CCCCC(=O)N1CCC2(CC1)SCC(=O)N2c1ccc(Cl)cc1	-5%	i	2%	-27%	-28%	-8%
COc1cccc(CN2CCOC3CCN(CCCc4ccccc4)CC3C2=O)c1 (stereo unspecified)	19%[87.6 µM]	i	-1%[70.6 µM]	79µM*	u	0%[87.6 µM]
O=C(c1ccsc1)N1CCC2(CC1)NC(=O)N(Cc1cccc(Cl)c1)C2=O	-6%	i	u	28µM*	u	10%
O=C(NCC1CC1)c1noc(-c2ccccc2F)n1	1%	40µM*	-12%	-7%	-5%	-1%
CN1CCc2c([nH]c3ccccc23)C12CCN(C(=O)c1cc(CN3CCOCC3)on1)CC2	4%	i	-2%	-18%	u	-11%[12.5 µM]
COc1ccccc1-c1ccc(C(=O)N2CCC(C(=O)NCc3cccc(Cl)c3)CC2)cc1	12%	x	x	u	20µM*	7%[12.5 µM]
OCc1cccc(-c2ccc3ncc(Nc4cccnc4)n3n2)c1	-20%[87.6 µM]	i	2%[70.6 µM]	u	-10%[172 µM]	11%[87.6 µM]
CCN(CC)C(=O)N1CCCC1c1noc(COc2ccc(F)cc2)n1 (stereo unspecified)	-6%	i	4%	-7%	-13%	5%
COc1cccc(CN2CCCC(N3CCN(c4cccc(C(F)(F)F)c4)CC3)C2)c1O (stereo unspecified)	-12%	i	-14%	u	32µM*	u
FC1(F)C[C@@H](c2nnc(C3CC3)o2)N(C2CCOCC2)C1	27%	i	12%	-2%	-5%	15%
COc1ccc(C(=O)Nc2ccc(C(O)[C@H]3COCC(=O)N3CC(C)C)cc2)cc1 (stereo partly specified)	-6%[87.6 µM]	25µM*	-2%[70.6 µM]	3%[174 µM]	u	-26%[87.6 µM]
Cc1cccc(-c2nocc2CCC(=O)NCc2cccs2)c1	u	i	1%	-8%	-20%	0%
CCOc1ccc(C(=O)Nc2ccc3c(c2)CCC(=O)N3CC(C)C)cc1	u	i	u	u	28µM*	u
COc1ccc(CNC(=O)[C@@H](C)C2CC[C@@]3(C)CC[C@H](NC(=O)COc4ccccc4)[C@@H](C)[C@@H]3[C@H]2O)cc1 (stereo partly specified)	-7%	i	u	32µM*	22µM*	0%
O=C(c1ccc(CNc2nccc(-c3cccnc3)n2)cc1)N1CCCCC1	-15%	i	-10%	50µM*	40µM*	-13%
O=C1[C@H]2CN(Cc3ccc(C(F)(F)F)cc3)C[C@H]2C(=O)N1CCc1ccccc1	u	i	-29%	22µM*	35µM*	-15%
Cc1cccc(N2CCN(C(=O)c3ccc4c(c3)N(C(=O)c3ccccc3)CC4)CC2)c1C	u	i	-23%	32µM*	28µM*	u
CC(C)OCCCNC(=O)CCC1CCN(C(=O)c2ccccc2F)CC1	-16%	i	1%	i	10%	9%
O=C(c1ccco1)N1CC(Oc2ccccc2-c2nc(-c3ccccc3)no2)C1	-26%	u	-21%	32µM*	25µM*	u
COC1CCN(c2cc(-c3ccsc3)nc3c(C)noc23)CC1	-1%[87.6 µM]	i	-2%[70.6 µM]	u	79µM*	8%[87.6 µM]
O=C(C[C@@H]1CCNC[C@@H]1Cc1cc(COc2ccccc2)on1)Nc1ccccc1	u	i	-9%[70.6 µM]	32µM*	40µM*	u
CCOc1ccc(-c2cc(CCCC(=O)NCCc3ccc(Cl)cc3)no2)cc1	-27%	x	x	x	x	8%
CC(C)C[C@@H]1N[C@H](C(=O)O)Cc2cn(CC3CCC3)c3cccc1c23	-9%[87.6 µM]	i	-11%[70.6 µM]	79µM*	71µM*	-2%[87.6 µM]
O=C1NC2(CCN(Cc3ccsc3)CC2)COc2ccccc21	-3%[87.6 µM]	i	-17%[70.6 µM]	u	63µM*	6%[87.6 µM]
SMILES	SNCA expr inh	Luciferase inh	hNpr1 antagonist	3T3 cytotox	HEK cytotox	SNCA viab count
CC1(COc2ccc3[nH]ccc3c2)COc2ccc(C(=O)NCC3CCOCC3)cc2N1 (stereo unspecified)	-18%[87.6 µM]	i	-4%[70.6 µM]	-17%[138 µM]	u	1%[87.6 µM]
COCC1CN(C2CCC2)CC12CCN(C(=O)CCCc1ccccc1)CC2 (stereo unspecified)	44%	x	x	u	32µM*	-7%
c1ccc2c(c1)CC(n1ccnc1-c1cc3n(n1)CCCNC3)C2	8%	i	-16%	u	79µM*	3%
COc1ccc(C(=O)N2CCC(C(=O)N3CCCC(c4nc5ccncc5[nH]4)C3)CC2)cc1 (stereo unspecified)	6%	x	x	1%	-1%	-7%
COCCN(C)C[C@H]1C[C@H](CO)CN(C(=O)CN2CCc3ccccc3C2)C1	-3%	i	-2%	-12%	-4%	-2%
COc1ccc(-c2cc(-c3cccc(OC)c3OC)cn3cncc23)cc1	4%[87.6 µM]	u	0%[70.6 µM]	u	89µM*	-14%[87.6 µM]
CCC(=O)N1CCc2c(C(=O)Nc3ccc(N4CCOCC4)cc3)cccc21	12%	i	-7%	-12%	-10%	-2%
C[C@H]1CCCN1C(=O)c1nnc(CNCc2ccc3c(c2)OCO3)n1-c1cccnc1	12%[87.6 µM]	i	1%[70.6 µM]	u	2%[172 µM]	1%[87.6 µM]
CC(C)(C)C(=O)N1CC[C@@H](CC(=O)O)[C@@H](CC2=NCCc3ccc(C(C)(C)C)cc32)C1	-6%[87.6 µM]	i	6%[70.6 µM]	100µM*	-25%[172 µM]	1%[87.6 µM]
COc1ccccc1CN1CC(c2noc(-c3cc(C)cc(C)c3)n2)CC1=O (stereo unspecified)	-3%	i	4%	u	45µM*	-2%
Cc1ccc([S+](=O)([O-])NC2CCN(Cc3cccc(-c4cccs4)c3)CC2)cc1	-18%	x	x	11µM*	u	4%[12.5 µM]
COCCN1C(=O)c2ccccc2C(C(=O)Nc2nc3ccccc3s2)C12CCCCC2 (stereo unspecified)	2%	u	-16%	45µM*	u	-7%
CC(C)Cn1ccc2c(NC(=O)CC[C@H]3NC(=O)c4ccccc4NC3=O)cccc21	-23%	u	-12%	-16%	u	-1%
COc1cc(NC(=O)COc2ccc(-c3nnc4n3CCCC4)cc2)cc(OC)c1OC	13%	i	4%	u	-23%	5%
